Experimental data reported in PubChem BioAssay AID1274 (Emory University Molecular Libraries Screening Center, 2008).
Out of some 220,000 compounds screened, about 1,100 (0.5%) were called active.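 How the source made its calls: active means inhibition above about 30% (limit read from the data); inactive means the rest.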 Shown is part of a subset that was picked to be rich in actives.

Each compound was assayed against Neutrophil cytosol factor 1 (Homo sapiens) (UniProt P14598) (assay: blockers of p47phox binding to p22phox – biochemical, uHTS, NADPH oxidase regulatory subunit, primary screen (AID 1274;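 further: 0% = p47phox with labelled peptide and 100% = labelled peptide alone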)). Conditions: p47phox/p22phox peptide binding, fluorescence polarization, 2 h; at 24.7 µM; hits give high values.
Neutrophil cytosol factor 1 (Homo sapiens), sequence (P14598 whole entry, looked up): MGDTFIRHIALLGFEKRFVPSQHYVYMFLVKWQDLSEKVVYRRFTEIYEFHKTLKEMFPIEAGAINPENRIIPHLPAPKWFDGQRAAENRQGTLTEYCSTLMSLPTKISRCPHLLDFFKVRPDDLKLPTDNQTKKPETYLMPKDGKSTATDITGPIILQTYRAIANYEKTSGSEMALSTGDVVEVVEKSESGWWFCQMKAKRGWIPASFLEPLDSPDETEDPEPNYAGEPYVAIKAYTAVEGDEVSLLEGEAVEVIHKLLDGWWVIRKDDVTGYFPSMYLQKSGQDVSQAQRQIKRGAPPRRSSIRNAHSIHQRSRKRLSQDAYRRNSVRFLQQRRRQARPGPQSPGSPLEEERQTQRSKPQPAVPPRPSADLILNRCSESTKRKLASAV

Row | SMILES | inhibition
1 | O=C(NCc1ccco1)C1CCCN1S(=O)(=O)c1ccccc1C(F)(F)F (configuration not stated) | -2.26% (inactive)
2 | CN(C)C(CNC(=O)Cc1ccc([N+](=O)[O-])cc1)c1ccccc1 (configuration not stated) | -9.03% (inactive)
3 | CC1=NN(C(=O)c2ccccc2Br)C(O)(c2cccnc2)C1 (configuration not stated) | 1.24% (inactive)
4 | Oc1ccc(CNc2ccccc2O)cc1 | 72.8% (active)
5 | O=C(CSC(=S)N1CCCCC1)c1c(F)cccc1F | -20.4% (inactive)
6 | CCN(CC)N=Nc1cccc(NC(C)=O)c1 | 2.47% (inactive)
7 | O=[N+]([O-])c1ccccc1NCc1ccc(Cl)cc1 | 10.1% (inactive)
8 | NNc1nc2c(Cl)cccc2s1 | -5.57% (inactive)
9 | Cc1ccc(-c2nn(-c3cccc(F)c3)cc2CNCCc2ccncc2)o1 | -21.2% (inactive)
10 | COc1ccc(OC)c(NC(=O)CCN2CCC(C)CC2)c1 | 43.5% (active)
11 | COc1ccc(C(=O)O/N=C(\N)Cc2ccc(Cl)cc2Cl)cc1OC | -5.94% (inactive)
12 | O=C(Nc1ccc2c(c1)OCCO2)c1ccoc1 | -11.2% (inactive)
13 | Nc1nnn(CC(=O)N/N=C/c2ccc(O)cc2)n1 | -6.45% (inactive)
14 | CC(CNS(=O)(=O)c1ccc(Br)cc1)CN(C)C (configuration not stated) | 92% (active)
15 | COc1ccccc1C(=O)NN1C(=O)C2C3C=CC(O3)C2C1=O (configuration not stated) | -8.76% (inactive)
16 | COCCN1C(=O)N[C@@H](CCc2ccccc2)[C@H](C(C)=O)[C@H]1C | -14.3% (inactive)
17 | Cc1ccc(C)c2[nH]c(=O)c(CN(Cc3cccnc3)C(=S)NCc3ccco3)cc12 | 40.3% (active)
18 | Cc1ccc(S(=O)(=O)NCC(C)NS(C)(=O)=O)cc1 (configuration not stated) | 4.29% (inactive)
19 | CCOc1cc(/C=C(/C#N)c2ccc(Cl)cc2)cc(Cl)c1OCC(=O)O | -9.24% (inactive)
20 | Cc1cccc2cc(CN(Cc3cccs3)C(=S)NCc3ccco3)c(=O)[nH]c12 | -184% (inactive)
21 | O=C(CCN1C(=O)/C(=C/c2cccs2)SC1=S)NNC(=O)c1cccc(O)c1 | -143% (inactive)
22 | CCNC(=O)COC(=O)CCNC(=O)c1cccc(C)c1 | -7.35% (inactive)
23 | Cc1noc(C)c1-c1nc(CSc2ccc(Cl)cc2)no1 | -18.6% (inactive)
24 | CC(C)OCCCNc1ncnc2c1[nH]c1ccc(F)cc12 | -10.6% (inactive)
25 | C=CCN1C=C2C(=O)C(C)(OC(=O)CCc3ccccc3)C(=O)C=C2C=C1c1ccc(C#N)cc1 (configuration not stated) | -11.9% (inactive)

Row | SMILES | inhibition
26 | CCc1nc2sc(C(=O)O)c(N)c2c2c1CCCC2 | 3.39% (inactive)
27 | Cc1ccc2[nH]c3c(=O)n(Cc4ccccn4)cnc3c2c1 | -18.3% (inactive)
28 | CCCN(c1ccc(C)cc1)c1nc(=O)c2cccnc2s1 | 3.57% (inactive)
29 | O=C1/C(=C/c2cccs2)SC(=S)N1C1CCS(=O)(=O)C1 (configuration not stated) | 136% (active)
30 | CN(C)C(=O)CSc1n[nH]c(-c2ccco2)n1 | -9.79% (inactive)
31 | Cc1nc(C)c(-c2csc(NCCc3ccccc3)n2)s1 | -1.49% (inactive)
32 | CCOC(=O)c1cnc2[nH]c3ccccc3n2c1=O | 0.2% (inactive)
33 | CC1Cc2ccccc2N1C(=O)CSc1nnc(C2CC2)n1C (configuration not stated) | -12.6% (inactive)
34 | Cc1ccc(C)c(CSc2nc(-c3ccco3)nc3c2c(=O)n(C)c(=O)n3C)c1 | -1.58% (inactive)
35 | COc1ccc(C2(CNC(=O)Cc3ccc(OC)c(OC)c3)CCCC2)cc1 | 10.1% (inactive)
36 | CC(C)Cc1nn2c(=O)cc(O)nc2s1 | -2.97% (inactive)
37 | CC(=O)Oc1ccccc1C(=O)Nc1ncc([N+](=O)[O-])s1 | -3.91% (inactive)
38 | CC1(C)CC(=O)C=C(N2CCCC2)C1 | -17.5% (inactive)
39 | O=c1[nH]n2c(=O)c3c([nH]c2c1N=Nc1ccccc1)CCC3 | 5.2% (inactive)
40 | COc1cc(OC)c(OC)cc1/C=N/Nc1ncnc2c1[nH]c1ccc(C)cc12 | 34.2% (active)
41 | O=C(Nc1ccc2c(c1)OCCO2)c1cnccn1 | 161% (active)
42 | CCOc1cc(NC(=S)NCc2ccco2)c(OCC)cc1NC(=O)c1ccco1 | 4.63% (inactive)
43 | CCOC(=O)N1CCC(NC(=O)C(NS(=O)(=O)c2ccc3c(c2)CCN3C(=O)CC)C(C)C)CC1 (configuration not stated) | 2.67% (inactive)
44 | O=C(NCCCN1CCCCCC1)c1ccc(N2CCCC2=O)cc1 | 31.1% (active)
45 | N#CC1=C(N)N(c2ccccc2)C2=C(C(=O)CCC2)C1c1ccccc1 (configuration not stated) | -23.4% (inactive)
46 | Cc1cc(C)n2nc(SCC(=O)NC(=O)NCc3ccco3)nc2n1 | 65.5% (active)
47 | CSC1=NC2(C)CCCCC2C12C=CC(=O)C=C2 (configuration not stated) | 12.3% (inactive)
48 | C[N+](C)(C)CCNC(=O)c1c(O)c2c([nH]c1=O)CCCC2 | 31.8% (active)
49 | CCOc1cc(NC(=S)NCCCOC)c(OCC)cc1NC(=O)c1ccco1 | -10.9% (inactive)
50 | COc1ccc(Nc2nc(N)nc(CSC(=S)N3CCC(C)CC3)n2)cc1 | -5.99% (inactive)

Row | SMILES | inhibition
51 | CCC(=O)Nc1cccc(NC(=O)CSc2nnc(-c3ccc(NS(C)(=O)=O)cc3)n2C)c1 | -16.1% (inactive)
52 | O=C(CCc1ccccc1)Nc1ncc([N+](=O)[O-])s1 | 41.8% (active)
53 | CCc1nnc(NC(=O)c2c(O)c3c([nH]c2=O)CCCC3)s1 | -3.43% (inactive)
54 | O=C(Nc1ccccc1)N(Cc1cccnc1)Cc1ccco1 | -9.87% (inactive)
55 | NC(=O)N1CCc2ccccc21 | 3.78% (inactive)
56 | COc1ccccc1-n1ccnc1SCC(=O)NC(C)(C)C | 130% (active)
57 | Nc1c(NCCc2ccccc2)c2ccccc2oc1=O | -7.7% (inactive)
58 | CC1CCC(NC(=O)c2ccc(N3CCCC3=O)cc2)CC1 (configuration not stated) | -4.19% (inactive)
59 | COC(=O)Cc1c(O)ccn(Cc2cccc(C(F)(F)F)c2)c1=O | -10.6% (inactive)
60 | Oc1ccc(N=Cc2c(O)ccc3ccccc23)cc1 | -7.4% (inactive)
61 | Cc1ccnc(Nc2nc3ccccc3s2)n1 | -4.23% (inactive)
62 | Cc1cc(C)n2nc(SCC(N)=O)nc2n1 | -2.75% (inactive)
63 | O=C(NCc1cc(C(F)(F)F)cc(C(F)(F)F)c1)C1CC(c2cccc(F)c2)=NO1 (configuration not stated) | -5.46% (inactive)
64 | COc1ccc(NC(=O)c2ccccc2CC[N+](=O)[O-])cc1 | -4.4% (inactive)
65 | O=C1NC[C@@H](Cc2ccc(O)cc2)N(CCc2cccc(F)c2)C1=O | -6.81% (inactive)
66 | Cc1ccccc1Nc1scc(-c2ccc(Br)cc2)[n+]1-c1ccccc1C | -1.63% (inactive)
67 | COc1cccc(-c2nc3cc(C)ccc3o2)c1 | -18% (inactive)
68 | Cc1ccc(C)c(-n2ccnc2SCC(N)=O)c1 | -6.63% (inactive)
69 | CC(C)(C)NC(=O)/C(=C/c1cccnc1)NC(=O)c1ccco1 | -7.92% (inactive)
70 | Cc1c(C(=O)OC(C)C)sc(NC(=O)c2cccnc2)c1C#N | -54.3% (inactive)
71 | COCCN(C(=O)C(C)C)c1nnc(-c2ccc(C(C)(C)C)cc2)s1 | -3.33% (inactive)
72 | CC(C)=CCCC1(C)C=Cc2c(ccc3c2[nH]c2cc(O)c(C)cc23)O1 (configuration not stated) | -11.9% (inactive)
73 | CCOC(=O)Cn1nnnc1C | 6.81% (inactive)
74 | Cc1ccc(-c2cc(C(=O)NCc3cn(C)nc3C)c3cc(Br)ccc3n2)cc1 | 31.9% (active)
75 | Cc1ccc(Cc2c(C)nc3nc(SCC(=O)NCCN4CCOCC4)nn3c2C)cc1 | 2.55% (inactive)

Row | SMILES | inhibition
76 | CC/C(O)=N\S(=O)(=O)c1ccc(N=NN(C)C)cc1 | -7.34% (inactive)
77 | COc1ccc(Cl)cc1C(=O)NCc1cn(C)nc1C | -8.12% (inactive)
78 | O=C(Cc1cccs1)Nc1nnc(SCc2ccc(F)cc2)s1 | -11.1% (inactive)
79 | CCc1cc(Br)ccc1NC(=O)C1CCCO1 (configuration not stated) | -3.52% (inactive)
80 | CC1(C)CC(N2CCN(C(c3ccccc3)c3ccccc3)CC2)=CC(=[N+]2CCCCC2)C1 | 30.8% (active)
81 | CCN1CCN(CCNC(=O)c2ccc(/C=C3/Sc4ccccc4N(Cc4cccc(C)c4)C3=O)cc2)CC1 | 102% (active)
82 | O=C1CN(C(=O)CN2C(=O)NC3(CCCCC3)C2=O)c2ccccc2N1 | -8.11% (inactive)
83 | CCN(C(=O)COC(=O)/C=C/c1nc2ccccc2s1)C1CCS(=O)(=O)C1 (configuration not stated) | -4.73% (inactive)
84 | COc1ccc(N2CC(C)Cn3c2nc2c3c(=O)n(Cc3ccccc3F)c(=O)n2C)c(OC)c1 (configuration not stated) | 58.5% (active)
85 | CCOC(=O)Cn1c(=O)oc2cc(S(=O)(=O)NCC3CCCO3)ccc21 (configuration not stated) | -8.76% (inactive)
86 | CCCCN=C1C([N+](=O)[O-])=CC=C2C1=NC1(CCCCC1)N2O | 103% (active)
87 | Cn1c(SCC(=O)Nc2cccc(O)c2)nnc1-c1ccc(S(=O)(=O)N2CCOCC2)cc1 | 36.6% (active)
88 | CC1CN(S(=O)(=O)c2ccc(C(=O)Nc3sccc3C(N)=O)cc2)CC(C)O1 (configuration not stated) | -4.8% (inactive)
89 | COc1ccc(N2C(=O)C(Cc3ccccc3)NC2=S)cc1 (configuration not stated) | -10.2% (inactive)
90 | CCOc1ccc(-n2c(O)c(/C=N/Nc3nc(C)cc(C)n3)c3ccccc3c2=O)cc1 | -10.2% (inactive)
91 | O=C(Nn1c(-c2ccc(Cl)cc2)nc2ccccc2c1=O)c1cccnc1Cl | -7.54% (inactive)
92 | COc1cc(C(F)(F)F)nc2c(Br)c(C(C)(C)C)nn12 | 7.7% (inactive)
93 | O=C(O)C1=C[C@H](c2cccs2)C[C@H](OCCCCO)O1 | -14.3% (inactive)
94 | COCCCNC(=S)N1CCCC(c2nc3cc(C)c(C)cc3[nH]2)C1 (configuration not stated) | 33.6% (active)
95 | Cc1ccc(O)c(NC(=S)NC(=O)COc2ccc(Br)cc2)c1 | -10.4% (inactive)
96 | C/C=C(\C)C(=O)N1CC2(CC(c3cccc(NC(=O)CCCCC)c3)=NO2)C[C@@H]1C(N)=O (some centres not stated) | -4.05% (inactive)
97 | OC(CNCC1CCCO1)Cn1c2ccc(Br)cc2c2cc(Br)ccc21 (configuration not stated) | 64% (active)
